Results as given in article PMC7862700, “An all-to-all approach to the identification of sequence-specific readers for epigenetic DNA modifications on cytosine”.

What was measured:
Assay in all cases: DAPPL (digital affinity profiling via proximity ligation, sequencing); 10 mM Tris-HCl pH 7.5, 50 mM NaCl, 1 mM DTT, 4% glycerol, room temperature, 30 min; GST-TFs on glutathione beads, 16-mer random dsDNA library, 0.1% formaldehyde crosslink after washing; high values mean tight binding
FEV = molecular target: T1, FEV (Homo sapiens, UniProt Q99581 1-238); details: protein: recombinant; tags: N-terminal GST; dsDNA, one strand shown
T1 sequence: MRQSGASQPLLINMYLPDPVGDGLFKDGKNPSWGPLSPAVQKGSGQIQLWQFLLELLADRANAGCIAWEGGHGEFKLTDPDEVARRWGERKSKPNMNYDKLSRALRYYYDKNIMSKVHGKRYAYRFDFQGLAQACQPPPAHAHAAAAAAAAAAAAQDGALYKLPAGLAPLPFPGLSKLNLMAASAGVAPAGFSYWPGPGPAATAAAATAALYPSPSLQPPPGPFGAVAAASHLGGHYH
How it was run: (§1)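 Sequencing on an Illumina NextSeq500 followed washing, crosslinking with 0.1% formaldehyde, proximity ligation (BsaI/T4 ligase, 1 h, 37 °C) and PCR amplification of pools that had been incubated for 30 min at room temperature with 200 nmole of a random double-stranded 16-mer DNA library in Tris/NaCl/DTT/glycerol buffer. Each pool held DNA-barcoded human transcription factors, expressed in yeast as GST fusions and captured on glutathione beads, plus a tag-only sample. Binding signal is a hexamer's read frequency for a factor divided by its frequency in the tag-only sample.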

ETV5 = ETV5 (Homo sapiens, UniProt P41161 1-510); details: protein: recombinant; tags: N-terminal GST; dsDNA, one strand shown
How it was run: as §1

HSF1 = HSF1 (Homo sapiens, UniProt Q00613 1-529); details: protein: recombinant; tags: N-terminal GST; chain copies: 3; dsDNA, one strand shown
How it was run: as §1

SPIC = molecular target: T2, SPIC (Homo sapiens, UniProt Q8N5J4 1-248); details: protein: recombinant; tags: N-terminal GST; dsDNA, one strand shown
T2 sequence: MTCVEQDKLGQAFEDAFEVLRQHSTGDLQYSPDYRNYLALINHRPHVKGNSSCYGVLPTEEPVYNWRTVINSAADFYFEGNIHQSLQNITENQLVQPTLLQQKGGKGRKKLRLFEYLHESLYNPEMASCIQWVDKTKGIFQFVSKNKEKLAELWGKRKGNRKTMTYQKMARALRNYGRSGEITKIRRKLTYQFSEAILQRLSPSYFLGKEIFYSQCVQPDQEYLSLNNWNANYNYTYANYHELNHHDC
How it was run: as §1

ELF4 = ELF4 (Homo sapiens, UniProt Q99607 1-663); details: protein: recombinant; tags: N-terminal GST; dsDNA, one strand shown
How it was run: as §1

ELK4 = molecular target: T3, ELK4 (Homo sapiens, UniProt P28324-2 1-405); details: protein: recombinant; tags: N-terminal GST; dsDNA, one strand shown
T3 sequence: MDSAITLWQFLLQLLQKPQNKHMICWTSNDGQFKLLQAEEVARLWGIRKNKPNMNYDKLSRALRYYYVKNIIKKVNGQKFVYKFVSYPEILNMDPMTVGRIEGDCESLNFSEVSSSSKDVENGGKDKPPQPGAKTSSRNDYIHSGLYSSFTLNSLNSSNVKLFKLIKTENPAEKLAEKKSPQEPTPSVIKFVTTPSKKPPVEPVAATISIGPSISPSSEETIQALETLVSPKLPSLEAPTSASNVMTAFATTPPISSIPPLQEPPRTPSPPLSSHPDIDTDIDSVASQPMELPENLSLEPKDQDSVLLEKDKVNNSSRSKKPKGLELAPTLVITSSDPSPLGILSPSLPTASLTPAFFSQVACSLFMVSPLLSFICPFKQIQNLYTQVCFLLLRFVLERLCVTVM
How it was run: as §1

ETV2 = molecular target: T4, ETV2 (Homo sapiens, UniProt O00321 1-342); details: protein: recombinant; tags: N-terminal GST; dsDNA, one strand shown
T4 sequence: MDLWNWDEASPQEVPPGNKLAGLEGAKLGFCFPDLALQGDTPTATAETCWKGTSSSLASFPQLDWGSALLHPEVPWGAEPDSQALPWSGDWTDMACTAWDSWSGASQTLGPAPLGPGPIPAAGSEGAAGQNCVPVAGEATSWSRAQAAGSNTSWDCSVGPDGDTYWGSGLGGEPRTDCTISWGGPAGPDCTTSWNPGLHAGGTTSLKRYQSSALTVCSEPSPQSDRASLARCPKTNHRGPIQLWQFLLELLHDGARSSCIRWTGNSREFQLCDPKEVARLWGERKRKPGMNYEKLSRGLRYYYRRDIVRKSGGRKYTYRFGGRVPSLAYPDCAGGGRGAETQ
How it was run: as §1

ELF3 = molecular target: T5, ELF3 (Homo sapiens, UniProt P78545 1-371); details: protein: recombinant; tags: N-terminal GST; dsDNA, one strand shown
T5 sequence: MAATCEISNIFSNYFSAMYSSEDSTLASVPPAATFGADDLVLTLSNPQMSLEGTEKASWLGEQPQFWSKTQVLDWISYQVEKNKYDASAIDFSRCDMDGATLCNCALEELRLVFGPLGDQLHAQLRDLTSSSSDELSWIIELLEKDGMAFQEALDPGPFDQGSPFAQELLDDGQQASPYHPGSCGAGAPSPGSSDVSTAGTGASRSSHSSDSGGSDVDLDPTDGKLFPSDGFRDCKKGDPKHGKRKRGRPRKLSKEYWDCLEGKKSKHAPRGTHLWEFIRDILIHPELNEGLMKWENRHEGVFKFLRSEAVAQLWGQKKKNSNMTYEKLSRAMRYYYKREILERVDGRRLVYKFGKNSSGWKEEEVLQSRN
How it was run: as §1

CRX = CRX (Homo sapiens, UniProt O43186 1-299); details: protein: recombinant; tags: N-terminal GST; dsDNA, one strand shown
How it was run: as §1

ETV1 = ETV1 (Homo sapiens, UniProt P50549 1-477); details: protein: recombinant; tags: N-terminal GST; dsDNA, one strand shown
How it was run: as §1

ERF = molecular target: T6, ERF (Homo sapiens, UniProt P50548 1-548); details: protein: recombinant; tags: N-terminal GST; dsDNA, one strand shown
T6 sequence: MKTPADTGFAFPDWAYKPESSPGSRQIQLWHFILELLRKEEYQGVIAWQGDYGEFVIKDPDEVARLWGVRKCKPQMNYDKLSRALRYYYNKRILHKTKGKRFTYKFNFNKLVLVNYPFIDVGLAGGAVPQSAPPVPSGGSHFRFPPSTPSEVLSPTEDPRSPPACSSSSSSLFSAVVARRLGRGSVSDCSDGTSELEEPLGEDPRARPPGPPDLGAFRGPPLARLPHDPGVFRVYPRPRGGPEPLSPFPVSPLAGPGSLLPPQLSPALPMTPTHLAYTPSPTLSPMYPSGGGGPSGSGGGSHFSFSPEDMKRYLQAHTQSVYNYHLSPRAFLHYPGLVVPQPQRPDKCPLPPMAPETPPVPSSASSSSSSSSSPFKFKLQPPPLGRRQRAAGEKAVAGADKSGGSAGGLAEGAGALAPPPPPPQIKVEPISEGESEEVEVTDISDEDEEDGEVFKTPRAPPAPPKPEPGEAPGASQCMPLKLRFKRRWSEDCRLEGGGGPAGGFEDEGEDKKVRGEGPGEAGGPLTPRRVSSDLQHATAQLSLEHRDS
How it was run: as §1

ETV3L = molecular target: T7, ETV3L (Homo sapiens, UniProt Q6ZN32 1-361); details: protein: recombinant; tags: N-terminal GST; dsDNA, one strand shown
T7 sequence: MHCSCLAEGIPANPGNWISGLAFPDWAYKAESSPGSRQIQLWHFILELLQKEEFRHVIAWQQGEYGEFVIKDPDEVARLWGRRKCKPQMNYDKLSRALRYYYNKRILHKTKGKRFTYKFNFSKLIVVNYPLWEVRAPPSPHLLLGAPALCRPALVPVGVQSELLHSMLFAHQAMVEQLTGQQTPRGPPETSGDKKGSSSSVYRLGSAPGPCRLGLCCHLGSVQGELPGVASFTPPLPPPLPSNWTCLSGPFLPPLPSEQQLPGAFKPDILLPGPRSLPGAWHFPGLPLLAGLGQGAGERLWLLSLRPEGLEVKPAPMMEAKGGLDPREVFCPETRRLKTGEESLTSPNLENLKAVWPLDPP
How it was run: as §1

ETS2 = molecular target: T8, ETS2 (Homo sapiens, UniProt P15036 1-469); details: protein: recombinant; tags: N-terminal GST; dsDNA, one strand shown
T8 sequence: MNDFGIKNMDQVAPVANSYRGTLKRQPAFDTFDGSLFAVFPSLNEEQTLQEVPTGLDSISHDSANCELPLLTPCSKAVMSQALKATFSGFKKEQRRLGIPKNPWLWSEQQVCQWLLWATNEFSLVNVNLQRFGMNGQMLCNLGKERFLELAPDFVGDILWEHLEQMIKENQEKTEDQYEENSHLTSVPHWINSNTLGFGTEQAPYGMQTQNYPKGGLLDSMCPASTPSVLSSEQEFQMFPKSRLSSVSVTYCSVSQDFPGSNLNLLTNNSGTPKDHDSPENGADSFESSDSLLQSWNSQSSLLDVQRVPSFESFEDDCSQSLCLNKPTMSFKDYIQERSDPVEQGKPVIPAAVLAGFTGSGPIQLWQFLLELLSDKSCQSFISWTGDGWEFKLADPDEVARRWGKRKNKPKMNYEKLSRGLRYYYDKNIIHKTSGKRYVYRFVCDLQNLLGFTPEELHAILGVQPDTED
How it was run: as §1

SPDEF = molecular target: T9, SPDEF (Homo sapiens, UniProt O95238 1-335); details: protein: recombinant; tags: N-terminal GST; dsDNA, one strand shown
T9 sequence: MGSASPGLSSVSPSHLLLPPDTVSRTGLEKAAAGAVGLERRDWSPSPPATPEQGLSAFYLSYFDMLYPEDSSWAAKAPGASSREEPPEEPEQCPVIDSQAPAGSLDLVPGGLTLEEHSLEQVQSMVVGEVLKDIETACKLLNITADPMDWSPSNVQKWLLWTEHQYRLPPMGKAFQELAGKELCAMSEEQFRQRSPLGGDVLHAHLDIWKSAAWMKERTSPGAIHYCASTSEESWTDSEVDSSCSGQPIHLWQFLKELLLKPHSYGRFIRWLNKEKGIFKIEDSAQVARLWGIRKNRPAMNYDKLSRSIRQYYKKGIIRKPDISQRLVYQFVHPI
How it was run: as §1

ETV7 = molecular target: T10, ETV7 (Homo sapiens, UniProt Q9Y603 1-341); details: protein: recombinant; tags: N-terminal GST; dsDNA, one strand shown
T10 sequence: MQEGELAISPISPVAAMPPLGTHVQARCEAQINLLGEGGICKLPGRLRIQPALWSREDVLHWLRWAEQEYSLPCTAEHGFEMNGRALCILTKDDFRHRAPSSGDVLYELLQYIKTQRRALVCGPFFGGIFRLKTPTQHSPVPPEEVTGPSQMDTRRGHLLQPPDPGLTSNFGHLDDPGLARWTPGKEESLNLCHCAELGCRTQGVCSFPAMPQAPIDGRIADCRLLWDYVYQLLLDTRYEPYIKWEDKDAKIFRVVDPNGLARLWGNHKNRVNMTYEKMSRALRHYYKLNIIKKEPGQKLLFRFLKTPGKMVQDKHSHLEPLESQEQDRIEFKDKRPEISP
How it was run: as §1

ELF5 = molecular target: T11, ELF5 (Homo sapiens, UniProt Q9UKW6-2 1-255); details: protein: recombinant; tags: N-terminal GST; dsDNA, one strand shown
T11 sequence: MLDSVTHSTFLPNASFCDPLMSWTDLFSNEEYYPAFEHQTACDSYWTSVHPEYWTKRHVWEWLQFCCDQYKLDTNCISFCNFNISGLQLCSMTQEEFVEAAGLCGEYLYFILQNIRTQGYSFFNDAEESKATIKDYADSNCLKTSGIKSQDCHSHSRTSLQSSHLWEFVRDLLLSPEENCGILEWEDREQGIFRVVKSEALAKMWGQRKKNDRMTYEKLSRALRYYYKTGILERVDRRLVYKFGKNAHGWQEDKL
How it was run: as §1

ETV3 = molecular target: T12, ETV3 (Homo sapiens, UniProt P41162-2 1-143); details: protein: recombinant; tags: N-terminal GST; dsDNA, one strand shown
T12 sequence: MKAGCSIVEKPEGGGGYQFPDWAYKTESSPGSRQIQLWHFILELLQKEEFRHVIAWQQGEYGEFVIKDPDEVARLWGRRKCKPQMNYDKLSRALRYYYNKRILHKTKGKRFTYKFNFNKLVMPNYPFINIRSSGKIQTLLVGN
How it was run: as §1

ETV6 = ETV6 (Homo sapiens, UniProt P41212 1-452); details: protein: recombinant; tags: N-terminal GST; dsDNA, one strand shown
How it was run: as §1

Chain of HSF1 (Q00613 whole entry): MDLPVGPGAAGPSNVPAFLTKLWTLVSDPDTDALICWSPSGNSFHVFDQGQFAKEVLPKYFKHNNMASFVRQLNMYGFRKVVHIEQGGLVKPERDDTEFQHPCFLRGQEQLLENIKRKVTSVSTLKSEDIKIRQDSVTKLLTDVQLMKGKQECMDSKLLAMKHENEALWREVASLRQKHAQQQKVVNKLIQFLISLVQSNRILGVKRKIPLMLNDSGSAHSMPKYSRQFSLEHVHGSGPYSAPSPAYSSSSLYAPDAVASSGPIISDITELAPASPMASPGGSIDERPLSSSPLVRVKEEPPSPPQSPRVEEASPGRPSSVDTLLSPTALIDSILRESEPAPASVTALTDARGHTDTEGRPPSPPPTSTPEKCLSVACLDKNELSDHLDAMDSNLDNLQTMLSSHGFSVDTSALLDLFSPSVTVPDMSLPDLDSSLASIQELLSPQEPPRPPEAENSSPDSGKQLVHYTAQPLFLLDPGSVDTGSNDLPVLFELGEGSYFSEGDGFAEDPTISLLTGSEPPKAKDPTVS
Chain of ELF4 (Q99607 whole entry): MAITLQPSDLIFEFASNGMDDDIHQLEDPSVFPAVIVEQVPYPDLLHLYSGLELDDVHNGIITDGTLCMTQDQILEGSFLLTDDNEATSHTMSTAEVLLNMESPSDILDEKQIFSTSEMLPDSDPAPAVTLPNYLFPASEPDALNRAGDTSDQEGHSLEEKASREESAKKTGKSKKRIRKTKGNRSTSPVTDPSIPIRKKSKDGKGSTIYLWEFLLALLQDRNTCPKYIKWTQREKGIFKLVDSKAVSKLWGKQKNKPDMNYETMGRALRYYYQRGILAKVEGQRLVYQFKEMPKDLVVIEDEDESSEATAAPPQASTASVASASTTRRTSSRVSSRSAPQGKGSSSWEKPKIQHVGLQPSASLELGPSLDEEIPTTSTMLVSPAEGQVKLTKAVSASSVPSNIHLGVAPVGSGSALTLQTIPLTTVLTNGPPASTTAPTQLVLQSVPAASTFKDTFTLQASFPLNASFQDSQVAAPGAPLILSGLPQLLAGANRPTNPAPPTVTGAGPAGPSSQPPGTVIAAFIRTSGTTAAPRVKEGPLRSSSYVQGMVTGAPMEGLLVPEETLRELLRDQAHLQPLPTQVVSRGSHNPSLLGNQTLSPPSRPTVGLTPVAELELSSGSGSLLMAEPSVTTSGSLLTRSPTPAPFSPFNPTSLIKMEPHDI
Chain of CRX (O43186 whole entry): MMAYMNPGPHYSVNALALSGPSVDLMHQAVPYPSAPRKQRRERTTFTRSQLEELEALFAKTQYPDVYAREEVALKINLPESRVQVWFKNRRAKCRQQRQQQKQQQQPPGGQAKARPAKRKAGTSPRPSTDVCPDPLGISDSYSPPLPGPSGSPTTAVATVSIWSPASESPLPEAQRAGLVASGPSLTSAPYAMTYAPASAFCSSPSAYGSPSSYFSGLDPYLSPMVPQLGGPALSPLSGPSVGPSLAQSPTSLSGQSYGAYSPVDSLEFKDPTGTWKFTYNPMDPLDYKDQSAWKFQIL
Chain of ETV5 (P41161 whole entry): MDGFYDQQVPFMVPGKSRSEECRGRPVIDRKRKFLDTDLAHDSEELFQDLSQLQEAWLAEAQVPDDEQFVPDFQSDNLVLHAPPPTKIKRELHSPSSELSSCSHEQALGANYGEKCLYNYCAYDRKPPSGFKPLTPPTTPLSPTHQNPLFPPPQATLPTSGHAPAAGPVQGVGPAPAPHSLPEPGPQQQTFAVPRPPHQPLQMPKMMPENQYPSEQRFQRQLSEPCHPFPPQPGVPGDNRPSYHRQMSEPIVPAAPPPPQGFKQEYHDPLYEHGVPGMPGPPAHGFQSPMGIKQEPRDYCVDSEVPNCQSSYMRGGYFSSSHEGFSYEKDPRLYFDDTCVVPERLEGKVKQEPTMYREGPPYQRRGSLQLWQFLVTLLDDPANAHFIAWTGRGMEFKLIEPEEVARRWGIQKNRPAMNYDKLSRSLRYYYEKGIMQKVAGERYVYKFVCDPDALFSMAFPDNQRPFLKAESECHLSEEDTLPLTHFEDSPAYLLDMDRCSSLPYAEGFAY
Chain of ETV1 (P50549 whole entry): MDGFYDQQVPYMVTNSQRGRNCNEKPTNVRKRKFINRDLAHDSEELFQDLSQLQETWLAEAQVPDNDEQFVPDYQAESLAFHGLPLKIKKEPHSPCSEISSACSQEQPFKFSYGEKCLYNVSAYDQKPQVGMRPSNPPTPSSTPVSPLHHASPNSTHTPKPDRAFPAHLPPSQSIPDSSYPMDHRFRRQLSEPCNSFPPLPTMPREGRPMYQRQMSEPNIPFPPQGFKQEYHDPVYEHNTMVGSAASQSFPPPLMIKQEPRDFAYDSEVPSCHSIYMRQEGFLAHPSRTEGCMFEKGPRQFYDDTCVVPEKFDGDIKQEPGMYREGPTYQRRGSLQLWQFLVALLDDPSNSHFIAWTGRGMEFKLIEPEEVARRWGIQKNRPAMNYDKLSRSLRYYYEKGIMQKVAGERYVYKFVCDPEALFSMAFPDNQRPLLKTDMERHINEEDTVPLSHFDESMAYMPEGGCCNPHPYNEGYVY
Chain of ETV6 (P41212 whole entry): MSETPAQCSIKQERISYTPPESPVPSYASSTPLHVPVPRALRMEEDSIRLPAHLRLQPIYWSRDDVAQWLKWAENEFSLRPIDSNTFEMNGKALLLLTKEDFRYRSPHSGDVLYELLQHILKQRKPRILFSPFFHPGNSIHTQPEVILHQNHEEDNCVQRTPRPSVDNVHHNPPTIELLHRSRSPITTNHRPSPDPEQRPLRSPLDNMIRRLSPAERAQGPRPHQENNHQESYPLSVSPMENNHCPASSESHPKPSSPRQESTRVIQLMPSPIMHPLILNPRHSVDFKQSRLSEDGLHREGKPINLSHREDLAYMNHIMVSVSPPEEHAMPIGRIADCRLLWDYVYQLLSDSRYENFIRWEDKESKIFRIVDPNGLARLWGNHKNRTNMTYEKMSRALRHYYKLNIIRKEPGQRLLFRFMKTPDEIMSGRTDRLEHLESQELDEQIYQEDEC

Sequence: GTATTA
- binding signal (FEV): 1.09 fold enrichment (6-mer frequency, TF over GST control)
- binding signal (ETV5): 1.14 fold enrichment (6-mer frequency, TF over GST control)
- binding signal (HSF1): 1.62 fold enrichment (6-mer frequency, TF over GST control)
- binding signal (SPIC): 1.04 fold enrichment (6-mer frequency, TF over GST control)
- binding signal (ELF4): 1.08 fold enrichment (6-mer frequency, TF over GST control)
- binding signal (ELK4): 1.14 fold enrichment (6-mer frequency, TF over GST control)
- binding signal (ETV2): 1.2 fold enrichment (6-mer frequency, TF over GST control)
- binding signal (ELF3): 1.09 fold enrichment (6-mer frequency, TF over GST control)
- binding signal (CRX): 2.49 fold enrichment (6-mer frequency, TF over GST control)
- binding signal (ETV1): 1.13 fold enrichment (6-mer frequency, TF over GST control)
- binding signal (ERF): 1.24 fold enrichment (6-mer frequency, TF over GST control)
- binding signal (ETV3L): 1.04 fold enrichment (6-mer frequency, TF over GST control)
- binding signal (ETS2): 1.07 fold enrichment (6-mer frequency, TF over GST control)
- binding signal (SPDEF): 1.17 fold enrichment (6-mer frequency, TF over GST control)
- binding signal (ETV7): 1.05 fold enrichment (6-mer frequency, TF over GST control)
- binding signal (ELF5): 1.02 fold enrichment (6-mer frequency, TF over GST control)
- binding signal (ETV3): 1.14 fold enrichment (6-mer frequency, TF over GST control)
- binding signal (ETV6): 1.16 fold enrichment (6-mer frequency, TF over GST control)
